Assay results reported in PubChem BioAssay (Tox21).
Results filed as inconclusive are left out. Activity calls are given as the source filed them. Unless noted, calls come from the whole dose curve.

Experiments:
[1] = Nuclear factor erythroid 2-related factor 2/antioxidant responsive element (Nrf2/ARE) small molecule agonists: qHTS cell viability counter screen in human keratinocytes (AID 1919968; active = well fitted curve in the direction sought with a large enough effect in the repeat runs; an effect the other way counts as inactive or inconclusive; note: nearly all actives have a fitted effect of over 55% in size; note: potency is the fitted concentration of half-maximal effect)
How it was run: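 Fluorescence read-out from CellTiter-Fluor after 1 h at 37 C. Wells held HaCaT-derived ARE-luciferase reporter cells (1,500/well) treated 23 h with DMSO-dissolved compounds. Run in the same wells as the luciferase agonist read.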

[2] = Nuclear factor erythroid 2-related factor 2/antioxidant responsive element (Nrf2/ARE) small molecule agonists: luciferase reporter gene qHTS assay in human keratinocytes (AID 1919969); note: nearly all actives have a fitted effect of over 35% in size; note: potency is the fitted concentration of half-maximal effect
[3] = target: Gonadotropin-releasing hormone receptor (Homo sapiens) (UniProt P30968); assay: Human gonadotropin-releasing hormone receptor (GnRHR) small molecule agonists, calcium flux assay in GnRHR-HEK293 cells (AID 1920063); note: nearly all actives have a fitted effect of over 35% in size; note: potency is the fitted concentration of half-maximal effect
Gonadotropin-releasing hormone receptor (Homo sapiens), sequence (P30968 whole entry, looked up): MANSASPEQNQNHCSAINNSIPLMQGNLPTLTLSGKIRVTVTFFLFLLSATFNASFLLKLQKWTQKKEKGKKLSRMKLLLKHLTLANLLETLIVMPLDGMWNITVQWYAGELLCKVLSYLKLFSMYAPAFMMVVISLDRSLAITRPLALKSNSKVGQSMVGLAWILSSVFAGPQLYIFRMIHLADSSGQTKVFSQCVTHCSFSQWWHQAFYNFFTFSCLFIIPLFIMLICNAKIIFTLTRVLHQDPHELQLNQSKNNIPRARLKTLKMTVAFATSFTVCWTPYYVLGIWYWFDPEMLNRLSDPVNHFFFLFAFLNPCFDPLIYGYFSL
How it was run: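 Calcium-dye fluorescence, Ex/Em=480/540, recorded every 1 sec over 3 min after compound addition to GnRHR-HEK293 cells. Cells had been seeded 18 hours earlier and dye-loaded for 1 hour at 37 C. Fifteen concentrations, triplicates.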

[4] = G protein-coupled receptor (GPCR) small molecule agonists, calcium flux assay: HEK293 wild type cell line counter screen (AID 1920065)
How it was run: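 Agonist mode; 18 h seeding at 37 C, 1 h dye load at 37 C; compounds pinned from DMSO, ATP as positive control; kinetic fluorescence 480/540 nm, 3 min, 1 s reads; 15 concentrations, triplicate.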

[5] = p53 small molecule agonists, cell-based qHTS assay with rat liver microsomes (AID 1963578)
How it was run: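 p53RE-bla cells, 4,000/well, pre-incubated 5 h, then given compounds plus rat liver microsomes (0.5 mg/mL final) and NADPH (0.5 mg/mL final). Incubation 16 h at 37 C; beta-lactamase reporter read by LiveBLAzer fluorescence after 2 h at room temperature.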

[6] = target: 5-hydroxytryptamine receptor 2A (Homo sapiens) (UniProt P28223); assay: 5-hydroxytryptamine receptor 2A (HTR2A) small molecule antagonists, cell-based qHTS assay (AID 1963586); note: nearly all actives have a fitted effect of over 45% in size; note: potency is the fitted concentration of half-maximal effect
5-hydroxytryptamine receptor 2A (Homo sapiens), sequence (P28223 whole entry, looked up): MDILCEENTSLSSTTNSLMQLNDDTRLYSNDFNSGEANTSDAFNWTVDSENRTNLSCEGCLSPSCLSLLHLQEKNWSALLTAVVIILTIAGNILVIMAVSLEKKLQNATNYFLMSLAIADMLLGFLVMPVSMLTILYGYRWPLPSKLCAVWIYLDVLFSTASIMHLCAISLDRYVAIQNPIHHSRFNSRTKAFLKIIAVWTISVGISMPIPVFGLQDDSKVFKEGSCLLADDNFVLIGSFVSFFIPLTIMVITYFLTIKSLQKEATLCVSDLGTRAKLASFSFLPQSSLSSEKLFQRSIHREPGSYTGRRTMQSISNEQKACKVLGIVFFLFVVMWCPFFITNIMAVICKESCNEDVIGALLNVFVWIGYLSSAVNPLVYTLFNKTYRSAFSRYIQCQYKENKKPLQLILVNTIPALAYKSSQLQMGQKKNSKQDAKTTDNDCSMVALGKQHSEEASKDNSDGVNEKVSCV
How it was run: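 CHO cells stably expressing human HTR2A were plated for 18 h at 37 C, then loaded with calcium dye for 1 h. Compounds were preincubated 5 min at room temperature before DOI (4 nM solution) was added. Kinetic fluorescence was read for 3 min.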

[7] = target: 5-hydroxytryptamine receptor 2A (Homo sapiens) (UniProt P28223); assay: 5-hydroxytryptamine receptor 2A (HTR2A) small molecule agonists, cell-based qHTS assay (AID 1963587); note: nearly all actives have a fitted effect of over 30% in size; note: potency is the fitted concentration of half-maximal effect
How it was run: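 CHO cells stably expressing human HTR2A, plated 18 h, loaded with calcium dye 1 h at 37 C. Agonist mode: compounds added and intracellular calcium fluorescence recorded kinetically for 2 min at 1 sec intervals.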

[8] = target: Muscarinic acetylcholine receptor M1 (Homo sapiens) (UniProt P11229); assay: Cholinergic receptor muscarinic 1 (CHRM1) small molecule agonists, cell-based qHTS assay (AID 1963589); note: nearly all actives have a fitted effect of over 35% in size; note: potency is the fitted concentration of half-maximal effect
Muscarinic acetylcholine receptor M1 (Homo sapiens), sequence (P11229 whole entry, looked up): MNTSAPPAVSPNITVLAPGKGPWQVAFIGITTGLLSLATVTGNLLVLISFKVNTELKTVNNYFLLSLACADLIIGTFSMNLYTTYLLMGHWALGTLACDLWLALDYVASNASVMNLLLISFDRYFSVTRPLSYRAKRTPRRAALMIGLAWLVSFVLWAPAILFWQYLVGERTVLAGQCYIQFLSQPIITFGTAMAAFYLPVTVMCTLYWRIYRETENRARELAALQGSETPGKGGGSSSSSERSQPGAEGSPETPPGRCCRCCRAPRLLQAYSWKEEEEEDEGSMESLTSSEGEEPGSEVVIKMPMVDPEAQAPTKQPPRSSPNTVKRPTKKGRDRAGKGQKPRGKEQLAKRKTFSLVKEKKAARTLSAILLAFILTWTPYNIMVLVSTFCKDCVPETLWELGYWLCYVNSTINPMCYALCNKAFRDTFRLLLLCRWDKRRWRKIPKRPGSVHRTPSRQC
How it was run: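 Calcium flux read-out: kinetic fluorescence at 1 sec intervals after pin-tool compound addition to dye-loaded CHRM1-CHO cells (human M1). Agonist mode; 15 concentrations tested in triplicate independent runs.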

[9] = target: Beta-2 adrenergic receptor (Homo sapiens) (UniProt P07550); assay: Adrenergic beta2 receptor (ADRB2) small molecule antagonists, cell-based qHTS assay (AID 1963592); note: nearly all actives have a fitted effect of over 50% in size; note: potency is the fitted concentration of half-maximal effect
Beta-2 adrenergic receptor (Homo sapiens), sequence (P07550 whole entry, looked up): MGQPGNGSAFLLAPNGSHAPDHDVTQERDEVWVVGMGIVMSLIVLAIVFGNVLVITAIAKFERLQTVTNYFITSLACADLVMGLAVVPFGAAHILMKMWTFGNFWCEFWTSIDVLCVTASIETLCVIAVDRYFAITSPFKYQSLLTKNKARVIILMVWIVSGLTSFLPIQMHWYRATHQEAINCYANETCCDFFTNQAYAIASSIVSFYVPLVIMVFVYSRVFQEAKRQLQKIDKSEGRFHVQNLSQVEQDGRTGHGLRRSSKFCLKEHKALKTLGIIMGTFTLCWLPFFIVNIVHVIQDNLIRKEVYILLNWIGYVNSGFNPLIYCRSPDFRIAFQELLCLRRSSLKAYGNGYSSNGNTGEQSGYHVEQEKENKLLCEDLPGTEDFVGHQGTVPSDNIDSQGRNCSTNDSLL
How it was run: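 Assay format: CHO-ADRB2 cells, 18-20hr seeding at 37C/5% CO2, then compound plus 1nM isoproterenol agonist mix for 0.5hr RT. Homogeneous time-resolved fluorescence cAMP detection after 1hr, expressed as 665/615 nm ratio.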

[10] = target: D(2) dopamine receptor (Homo sapiens) (UniProt P14416); assay: Dopamine D2 receptor (DRD2) small molecule agonists, cell-based qHTS assay (AID 1963594); note: nearly all actives have a fitted effect of over 35% in size
D(2) dopamine receptor (Homo sapiens), sequence (P14416 whole entry, looked up): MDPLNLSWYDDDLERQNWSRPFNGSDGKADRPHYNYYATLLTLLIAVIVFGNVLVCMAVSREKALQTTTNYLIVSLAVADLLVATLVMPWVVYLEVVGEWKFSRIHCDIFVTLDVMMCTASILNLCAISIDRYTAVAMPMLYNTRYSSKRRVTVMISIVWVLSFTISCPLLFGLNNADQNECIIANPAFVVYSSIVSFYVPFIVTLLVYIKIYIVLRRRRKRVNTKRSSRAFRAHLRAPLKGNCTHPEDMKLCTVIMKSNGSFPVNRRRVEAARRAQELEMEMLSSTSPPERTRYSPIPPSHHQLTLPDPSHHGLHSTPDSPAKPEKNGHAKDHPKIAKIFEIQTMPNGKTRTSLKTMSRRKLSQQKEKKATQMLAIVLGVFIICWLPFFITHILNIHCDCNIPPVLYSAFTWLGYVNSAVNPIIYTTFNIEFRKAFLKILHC
How it was run: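 HEK293 cells stably expressing human DRD2, pre-treated with PDE inhibitor Ro20-1724 (0.1 mM final) and compound 10 min at room temperature, then stimulated with NKH477 (200nM […]) for 30 min. cAMP read by HTRF (665/620 nm).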

[11] = target: D(2) dopamine receptor (Homo sapiens) (UniProt P14416); assay: Dopamine D2 receptor (DRD2) small molecule antagonists, cell-based qHTS assay (AID 1963595; active = well fitted inhibition curve with a large enough effect in the signal ratio in the repeat runs, with a control signal flat; the % refers to the signal ratio; note: potency is the fitted concentration of half-maximal effect)
How it was run: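 HEK293 cells stably expressing DRD2, preincubated with 0.1 mM Ro20-1724 and compounds 10 min, were stimulated with 200 nM NKH477 plus 12 nM quinpirole for 30 min at room temperature; cAMP measured by HTRF (665/620 nm).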

[12] = p53 small molecule agonists, cell-based qHTS assay with human liver microsomes: qHTS cell viability counter screen (AID 1963579); note: nearly all actives have a fitted effect of over 45% in size; note: potency is the fitted concentration of half-maximal effect
How it was run: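 p53RE-bla cells, 4,000/well, dosed 5 hours after plating, with human liver microsomes (0.5 mg/mL final) plus NADPH (0.5 mg/mL final), 16 hours at 37 C. Viability read as CellTiter-Glo luminescence after 30 min at room temperature.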

[13] = p53 small molecule agonists, cell-based qHTS assay with rat liver microsomes: qHTS cell viability counter screen (AID 1963580); note: nearly all actives have a fitted effect of over 45% in size
How it was run: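 After the beta-lactamase ratio was read, CellTiter-Glo was added to the same wells and luminescence measured at 30 min; cells had been treated 16 h at 37 C with compounds, rat liver microsomes and NADPH (0.5 mg/mL final each).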

[14] = p53 small molecule agonists, cell-based qHTS assay: qHTS cell viability counter screen (AID 1963581); note: nearly all actives have a fitted effect of over 45% in size
How it was run: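 Cytotoxicity read-out: ATP-based luminescence (CellTiter-Glo, 30 min RT) measured in the same wells as the p53 reporter assay, HCT-116 p53RE-bla cells, 16 h compound exposure at 37 C.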

[15] = p53 small molecule agonists, cell-based qHTS assay (AID 1963582; active = well fitted activation curve with a large enough effect in the signal ratio in the repeat runs, not every such curve was filed as active; the % refers to the signal ratio)
How it was run: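 Fluorescence intensity read-out of a beta-lactamase reporter under a p53 response element. Cells were exposed to DMSO-dissolved compounds for 16 h at 37 C, then developed with FRET substrate for 2 h at RT.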

[16] = cAMP Responsive Elements (CRE) small molecule agonists, cell-based qHTS assay (AID 1963590)
How it was run: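 Beta-lactamase reporter readout: LiveBLAzer B/G FRET substrate, 2 h at room temperature, added after 3 h compound treatment of CRE-bla HEK 293T cells at 37 C/5% CO2.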

[17] = cAMP Responsive Elements (CRE) small molecule antagonists, cell-based qHTS assay (AID 1963591; active = well fitted inhibition curve with a large enough effect in the signal ratio in the repeat runs, not every such curve was filed as active; the % refers to the signal ratio; note: potency is the fitted concentration of half-maximal effect)
How it was run: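 HEK293T CRE-bla; 18 h preincubation; compound pin-transfer; NKH477 0.25 uM final, 3 h, 37 C; LiveBLAzer FRET substrate 2 h RT.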

[18] = target: Muscarinic acetylcholine receptor M1 (Homo sapiens) (UniProt P11229); assay: Cholinergic receptor muscarinic 1 (CHRM1) small molecule antagonists, cell-based qHTS assay (AID 1963588); note: nearly all actives have a fitted effect of over 40% in size
How it was run: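 Compounds were tested at 15 concentrations in three independent runs. Dye-loaded CHRM1-CHO cells were exposed 5 min at room temperature before stimulation by acetylcholine added at 50nM. Intracellular calcium was read kinetically on FDSS for 3 min.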

[19] = target: Beta-2 adrenergic receptor (Homo sapiens) (UniProt P07550); assay: Adrenergic beta2 receptor (ADRB2) small molecule agonists, cell-based qHTS assay (AID 1963593);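 note: CHO cells stably overexpressing human ADRB2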
How it was run: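 CHO cells stably over-expressing ADRB2 were plated overnight at 37C, then dosed with compounds plus a stimulation mix containing 100uM IBMX and 25uM Ro-20-1724 for 0.5hr at room temperature. cAMP was measured by HTRF competition, 1hr.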

[20] = target: KiSS-1 receptor (Homo sapiens) (UniProt Q969F8); assay: Human kisspeptin (KISS1R) small molecule agonists, calcium flux assay in KISS1R-HEK293 cells (AID 1920064; active = well fitted curve in the direction sought with a large enough effect in the repeat runs; an effect the other way counts as inactive or inconclusive)
KiSS-1 receptor (Homo sapiens), sequence (Q969F8 whole entry, looked up): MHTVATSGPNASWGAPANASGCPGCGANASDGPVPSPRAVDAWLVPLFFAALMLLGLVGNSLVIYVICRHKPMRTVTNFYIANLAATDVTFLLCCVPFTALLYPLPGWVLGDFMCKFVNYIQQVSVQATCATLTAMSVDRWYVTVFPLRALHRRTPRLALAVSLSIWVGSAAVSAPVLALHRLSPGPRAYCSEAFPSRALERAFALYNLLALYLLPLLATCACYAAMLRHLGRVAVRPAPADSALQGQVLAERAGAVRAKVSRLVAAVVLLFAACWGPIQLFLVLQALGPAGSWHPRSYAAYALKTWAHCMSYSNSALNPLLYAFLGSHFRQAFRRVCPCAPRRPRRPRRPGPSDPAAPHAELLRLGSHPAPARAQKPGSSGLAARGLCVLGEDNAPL
How it was run: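 Calcium flux read-out: kinetic fluorescence at Ex/Em=480/540, 1 s intervals over 3 min, after pin-tool compound addition to dye-loaded KISS1R-HEK293 cells. Fifteen concentrations, triplicates.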

Measured: Potency

Cc1cc(CCN2CCN(c3nsc4ccccc34)CC2)cc2c1NC(=O)CC2(C)C
inactive: [2] | [3] | [4] | [5] | [6] | [7] | [8] | [10]
active: [1] 48.6 µM | [9] 34.4 µM | [11] 0.243 µM

CC(=O)OC(C)C[N+](C)(C)C (stereo not given)
active: [3] 1.07 µM | [8] 0.151 µM
not listed: [11] | [18] | [19] | [20]
inactive: all other assays above

CC(CN(CCN(CC(C)OCCO)CC(C)OCCO)CC(C)OCCO)OCCO (stereo not given)
not listed: [5] | [15] | [20]
inactive: all other assays above

Cc1cc2c(cc1CC(=O)c1sccc1S(=O)(=O)Nc1onc(C)c1Cl)OCO2
active: [1] 4.22 µM
not listed: [5] | [20]
inactive: all other assays above

COc1cccc(CCc2ccccc2OCC(CN(C)C)OC(=O)CCC(=O)O)c1 (stereo not given)
active: [6] 7.29 µM | [9] 4.73 µM
not listed: [5] | [10] | [15] | [19] | [20]
inactive: all other assays above

C=CCN(CC=C)CC=C
not listed: [5] | [15] | [16] | [20]
inactive: all other assays above

COC(=O)Nc1nc2ccc(C(=O)C3CC3)cc2[nH]1
active: [2] 8.41 µM
not listed: [12] | [13] | [14] | [15] | [19] | [20]
inactive: all other assays above

N#CCCN(CCO)CCO
not listed: [5] | [15] | [20]
inactive: all other assays above

CCN(CC)CC1CCCCN1CC(=O)N1c2ccccc2C(=O)Nc2cccnc21 (stereo not given)
not listed: [5] | [10] | [15] | [20]
inactive: all other assays above

CCCCCCCCOC(=O)c1cc(O)c(O)c(O)c1
active: [1] 61.1 µM | [3] 34.7 µM | [7] 49 µM | [17] 30.6 µM
inactive: [2] | [4] | [5] | [12] | [13] | [6] | [18] | [9] | [10]

CC(C)c1ccc2c(c1)CC[C@H]1[C@](C)(CN)CCC[C@]21C
active: [1] 12.2 µM | [3] 11 µM | [12] 40.8 µM | [7] 49 µM
inactive: [2] | [4] | [5] | [9] | [10]

CCCCCCCCCCC[C@@H](C[C@@H]1OC(=O)[C@H]1CCCCCC)OC(=O)[C@H](CC(C)C)NC=O
not listed: [19] | [20]
inactive: all other assays above

CCN1CCN(C(=O)N[C@@H](C(=O)N[C@@H]2C(=O)N3C(C(=O)O)=C(CSc4nnnn4C)CS[C@H]23)c2ccc(O)cc2)C(=O)C1=O
not listed: [5] | [8] | [17] | [19] | [20]
inactive: all other assays above

C/C=C(\C)C(C)=O
not listed: [5] | [7] | [15] | [17] | [20]
inactive: all other assays above

CC(C)OC(=O)c1cc(C(=O)OC(C)C)cc([N+](=O)[O-])c1
active: [9] 62.6 µM
not listed: [4] | [5] | [12] | [14] | [15] | [16] | [17] | [19]
inactive: all other assays above

COc1ccc2c(c1)c(CC(=O)OC/C=C(\C)CC/C=C(\C)CCC=C(C)C)c(C)n2C(=O)c1ccc(Cl)cc1
not listed: [10] | [18] | [19] | [20]
inactive: all other assays above

CCCOc1sc(C(=O)N2CCC(c3cc(CN)ccc3F)CC2)c(C)c1Br
active: [1] 17.7 µM | [3] 35.7 µM | [7] 50.4 µM
inactive: [2] | [4] | [5] | [6] | [18] | [10]

CC(C)C(=O)OCCc1ccccc1
not listed: [5] | [7] | [15] | [17] | [20]
inactive: all other assays above

COc1ccc(S(=O)(=O)Nc2nnc(CC(C)C)s2)cc1
not listed: [6] | [20]
inactive: all other assays above

COCCOc1cc2cc(C(=O)NC3CCN(C(C)C)CC3)n(CC(=O)Nc3ccc(Cl)cn3)c2cn1
not listed: [10] | [11] | [12] | [17] | [19] | [20]
inactive: all other assays above

O=C(Cl)c1ccc(F)c(Cl)c1
not listed: [9] | [12] | [16] | [19] | [20]
inactive: all other assays above

COc1cc2c(cc1OC)[C@@H]1CC(=O)[C@@H](CC(C)C)CN1CC2
not listed: [5] | [9] | [11] | [15] | [16] | [17] | [18] | [20]
inactive: all other assays above

CC(C)(CO)[N+](=O)[O-]
not listed: [5] | [15] | [20]
inactive: all other assays above

Nc1ccc(N)c2ccccc12
active: [1] 27.3 µM | [2] 7.69 µM | [7] 7.75 µM
inactive: [3] | [4] | [5] | [15] | [18] | [8] | [16] | [17] | [11]
